In all, about 360,000 compounds went through this assay and about 11,000 (3.1%) were called active. Another 4% or so got no clear call; they are omitted. The sample holds actives, similar compounds and a random draw of the others, so the mix is not that of the screen. Unmarked numbers belong to inactive results. The call rests on the fitted dose curve; in most records, active means well fitted inhibition curve with a large enough effect; inconclusive means small, poorly fitted or top-dose-only effect; inactive means no such curve, though single readings can be large or run the other way.
On the % scale 0 is the no-effect control and ±100 the full control effect; potency means the concentration at half of the fitted maximal effect.

This assay addresses Schistosoma mansoni thioredoxin glutathione reductase (TGR) (UniProt Q962Y6). Nature of the assay: qHTS Assay for the Inhibitors of Schistosoma Mansoni Peroxiredoxins. Further: nearly all actives have a fitted effect of over 60% in size. The settings on record: purified TGR, DTNB reduction, TNB absorbance 405 nm; series mostly up to 114 µM; activity change, negative = inhibition: at the top concentration. In short, it runs like this: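 Kinetic colorimetric format: TGR-catalysed, NADPH-driven DTNB reduction monitored via TNB absorbance. Enzyme dispensed at 20 nM; compound exposure 15 min at room temperature before reaction start.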
Background: In qHTS, concentration-response curves come from the screen itself.
Take `CCC1CCCCN1C(=O)Cn1c(=O)n(CCCCCC(=O)NCc2ccccc2)c(=O)c2sccc21` (stereo not drawn): the “activity change, negative = inhibition” value is -7.45%.
The same measure, in the same setting: for `Cc1ccc(S(=O)(=O)NCC(C)NS(C)(=O)=O)cc1` (stereo not drawn) the value was -8.27%; for `CCOc1ccccc1CNC(=O)c1ccc2c(c1)nc1n2CCC(C)C1` (stereo not drawn), -0.951%.
In the case of `CCOc1c(CNCc2ccc(C(=O)O)cc2)cccc1OC`, the “activity change, negative = inhibition” value was -2.21%.
As to `CCc1ccc(NC(=O)N2CCN(C(=O)c3nsc4ccccc34)CC2)cc1`, the “activity change, negative = inhibition” value was -5.7%.
Still for that read-out and setting: the result for `CC1CC(C)CN(CC(=O)Nc2ccc(S(N)(=O)=O)cc2)C1` (stereo not drawn) reads -6.12%; that for `Cn1c(C(=O)N2CCC(C(=O)N3CCN(c4ccccc4)CC3)CC2)cc2sccc21`, 1.1%.
`COC(=O)C(NC(C)=O)(Nc1nc2c(s1)CCCC2)C(F)(F)F` (stereo not drawn): the Potency was 50.1 µM (active).
`Cc1cc(C)cc(NC(=O)CSc2nc(=O)n(CCN3CCOCC3)c3c2CCC3)c1`: the “activity change, negative = inhibition” value is 8.04%.
Still for that read-out and setting: the result for `COc1ccc(Cl)cc1NC(=O)CCn1c(=O)c2cccn2c2ccccc21` reads -1.03%.
Still for that read-out and setting: for `NC(=O)CCN1CCN(S(=O)(=O)/C=C/c2ccccc2)CC1` the value was -0.515%.
Regarding `O=C1NC(=O)N(c2ccc(F)cc2)C(=O)/C1=C/c1ccc2c(c1)CCCN2Cc1ccccc1`, the Potency is 17.8 µM (active).
Consider `CCOc1ccc(C2C3=C(CCCC3=O)N(CC(=O)O)C3=C2C(=O)CCC3)cc1`, for which the Potency was 44.7 µM (active).
`CN(C)CC1CCCCC1=O` (stereo not drawn): the Potency was 11.2 µM (active).
For `Cc1ccc(C)c(CNC(=O)c2cc3ccccn3n2)c1`, the “activity change, negative = inhibition” value is 2.27%.
Still for that read-out and setting: the result for `Cc1cccc(NC(=O)C(C)SCc2ccccc2)c1` (stereo not drawn) reads -15.1%.
Same read-out and setting: for `O=C(CC(Cc1ccccc1)C(=O)O)NCCc1ccc2c(c1)OCO2` (stereo not drawn) the value was -1.4%.
Still for that read-out and setting: for `Cc1nnc(SCC(N)=O)n1CC1CCCO1` (stereo not drawn) the value was 2.09%.
For the compound `COC/C=C/C1=CC2=CC(=O)C(C)(OC(=O)CCC(=O)OC)C(=O)C2=CO1` (stereo not drawn), the Potency is 3.98 µM (active).
As for `CCOc1ccccc1CNC(=O)Nc1cn(CC(C)C)c(=O)c2ccccc12`, the “activity change, negative = inhibition” value is -7.64%.
Consider `CCC(C)(C)n1nnnc1C(c1ccc(OC)c(OC)c1)N1CCN(C(=O)c2ccco2)CC1` (stereo not drawn), for which the “activity change, negative = inhibition” value is -29.5%.
Same read-out and setting: the result for `COc1ccccc1CNC(=O)CS(=O)(=O)c1cccc2nsnc12` reads -0.613%; that for `COc1ccc(CNC(=O)c2cc3c(=O)[nH]c4ccccc4c3s2)cc1`, -3.05%; that for `Cn1cnc([N+](=O)[O-])c1Nc1ccccc1O`, -2.08%.
On the same count and under the same terms, the result for `O=[N+]([O-])c1ccccc1NCc1ccc(Cl)cc1` reads -16.6%.
With `CCCCN=C1N/C(=C\c2ccco2)C(=O)N1c1ccccc1`, the Potency was 20 µM (active).
The same measure, in the same setting: for `CS(=O)(=O)n1nc(-c2ccccc2)nc1NCc1ccco1` the value was 44.7 µM (active).
For the compound `COc1ccc(OC)c(NC(=O)/C=C/c2ccc(C)o2)c1`, the Potency is 50.1 µM (active).
For the compound `COCC(C)n1c(C)cc(C(=O)COc2ccc(C)nc2[N+](=O)[O-])c1C` (stereo not drawn), the “activity change, negative = inhibition” value is 59.1%.
On the same count and under the same terms, the result for `CCCCC1=CC2=CC(=O)C(C)(OC(=O)CC)C(=O)C2=CN1CCCOC(C)C` (stereo not drawn) reads -25.2%; that for `O=C(Nc1cccc([N+](=O)[O-])c1)c1ccc2c(c1)OCO2`, 2.85%; that for `COc1ccc(Cl)cc1NC(=O)CSc1nc(-c2cccs2)cc(C(F)(F)F)n1`, -0.774%.
In the case of `CCOC(=O)N1CCc2c(sc3c2c(=O)n(Cc2ccccc2)c(=O)n3CC(=O)Nc2cccc(C)c2)C1`, the “activity change, negative = inhibition” value was -0.288%.
The same measure, in the same setting: for `CCS(=O)(=O)c1ncc(N(Cc2ccc(F)cc2)Cc2ccco2)c(C(=O)Nc2cc(C)ccc2C)n1` the value was -6.61%; for `CN(C(=O)c1ccc2c(c1)N(Cc1cccc(Cl)c1)C(=O)c1ccccc1S2=O)C1CCCCC1` (stereo not drawn), 13.3%; for `COc1cc(C(=O)NC(=S)NCc2ccco2)cc(OC)c1OC`, 3.26%.
On the same count and under the same terms, for `COc1ccc(CC(=O)Nc2nnc3n2CCS3)cc1OC` the value was -0.169%.
As to `COc1ccc(C(=O)c2c3ccc([N+](=O)[O-])cc3[n+]([O-])n2CCCN)cc1`, the Potency is 25.1 µM (active).
Consider `C/C=C(/C)C(=O)Nc1cccc(C2=NOC3(C2)C[C@@H](C(N)=O)N(C(=O)C2(C)CC2)C3)c1` (stereo partly drawn), for which the “activity change, negative = inhibition” value was -18.8%.
The same measure, in the same setting: the result for `CCc1cccc(CC)c1NC(=S)NCc1ccc2[nH]c(C)cc2c1` reads 4.53%; that for `Cc1cc(OCC(=O)NCC2(N(C)C)CCCCC2)cc(C)c1Cl`, 0.106%; that for `CCOc1ccccc1NC(=O)NC1CCCCCCC1`, -7.77%.
Regarding `C/C=C\C=C\C(=O)N1CC2(CC(c3cccc(NC(=O)/C(C)=C\C)c3)=NO2)C[C@H]1C(N)=O` (stereo partly drawn), the Potency is 7.94 µM (active).
Turning to `Cc1ccc(NC(=O)C(Cc2ccccc2)NS(=O)(=O)c2ccc3c(c2)oc(=O)n3C)cc1C` (stereo not drawn), the “activity change, negative = inhibition” value was -0.776%.
On the same count and under the same terms, the result for `O=C(NCc1ccccc1)C1=C[C@@H](c2ccc(C(F)(F)F)cc2)C[C@@H](OCc2ccc(CO)cc2)O1` reads -28.1%; that for `Cc1[nH]c2ccccc2c1C(c1ccccc1)c1cccs1` (stereo not drawn), -3.83%.
Regarding `Cc1oc(C)c2c(=O)cc(-c3ccc4c(c3)OCO4)cc(OC(=O)c3ccc(Cl)cc3)c12`, the “activity change, negative = inhibition” value is -17.2%.
The same measure, in the same setting: the result for `COc1ccccc1CNc1nc2ccc(Cl)cc2n2cnnc12` reads -0.742%.

The values above are taken from PubChem BioAssay AID485364 (National Center for Advancing Translational Sciences (NCATS), 2010).
